Assay outcomes deposited in PubChem by National Center for Advancing Translational Sciences (NCATS).
This is a sample that favours compounds with a hit; in the whole collection about 10% have one here.
CtBP-E1A inh: CtBP/E1A binding inhibition. AlphaScreen GST-E1A/His-CtBP binding, 1536-well; stronger effect = lower value. 340,000 tested, 0.49% active. activity change, % (concentration not given with the values); in the data active means activity change below about -65%; inconclusive means mostly about -30% to -63%
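Homogeneous bead-based format: GST-tagged E1A captured on glutathione donor beads, His-tagged CtBP on nickel acceptor beads; compounds precede bead addition by 2 h at 37 °C.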
Six1-Eya2 blk: blocks human Six1 binding to Eya2 | Q15475+O00167 | AlphaScreen GST-Six1/His-Eya2 binding, biochemical; stronger effect = lower value | activity change, % (no concentration beside the values) | 360,000 tested, 0.56% active; in the data active means activity change below about -65%; inconclusive means mostly about -30% to -63%
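AlphaScreen with GST-Six1 and His-Eya2 (5X mix: 250 nM and 500 nM), glutathione donor and nickel acceptor beads; buffer 50 mM Tris pH 8.0, 300 mM NaCl, 1 mM TCEP; 1 h at 37 C in the dark.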
BAZ2B inh: BAZ2B (human) inhibition | Potency, µM (titrated, usually from 114 µM), actives largely listed as inhibitors | 360,000 tested, 4.4% active | AlphaScreen BAZ2B-H3K14Ac peptide displacement; further: nearly all actives have a fitted effect of over 60% in size
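Protein-peptide AlphaScreen: BAZ2B 50 nM, b-H3K14Ac 50 nM, 1x PBS pH 7.4 + 0.01% Tween-20. Preincubation 30 min RT; cpd 30 min RT (top 110 uM); beads 20 min RT, light-protected.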
HP1b binding inh: blocks HP1-beta chromodomain binding to methylated histone tails; AlphaScreen HP1-beta / biotin-H3K9me3 peptide binding; AID 540317; 390,000 tested, 0.56% active; P83916; Potency, µM (series often up to 114 µM), most hits filed as inhibitors; further: nearly all actives have a fitted effect of over 70% in size
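AlphaScreen: HP1-beta (50 nM) preformed 30 min with biotin-H3(1-18)K9me3 peptide (50 nM) in PBS pH 7.4, 0.01% Tween-20. Compound added for 30 min at RT, then streptavidin donor/nickel chelate acceptor beads (10 ug/mL) for 30 min.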
G9a block: G9a (human) methyltransferase inhibition. Q96KQ7. 350,000 tested, 8.8% active. G9a H3K9 monomethylation, AlphaScreen, 2 h. Potency, µM (top dose mostly 102 µM), usual class: inhibitors. AID 504332; further: nearly all actives have a fitted effect of over 75% in size
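Chemiluminescent proximity detection of H3K9 monomethylation, read after 10 min bead incubation in the dark. Reaction: 20 nM G9a, 500 nM biotin-H3K9 peptide, 20 uM SAM cofactor, 2 h, room temperature, following 15 min enzyme-compound preincubation.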
JMJD2A Tudor inh: JMJD2A Tudor domain (human) inhibition | Potency, µM (titrated, usually from 114 µM), usual class: inhibitors | AlphaScreen JMJD2A-Tudor / H3K4me3 peptide binding | 390,000 tested, 4.4% active; further: nearly all actives have a fitted effect of over 50% in size
Each line names hits and unclear results; the compound was inactive in the other large screens; ! = repeats disagree. Unless noted, the call rests on the fitted dose curve; in most records, active means well fitted inhibition curve with a large enough effect; inconclusive means small, poorly fitted or top-dose-only effect; inactive means no such curve, though single readings can be large or run the other way.

NC1CCCCC1N=Cc1c(O)n(Cc2ccc(F)cc2)c(=O)[nH]c1=O (configuration not stated)	BAZ2B inh inconclusive, G9a block 0.891µM
COc1ccc2nc(NC(=O)c3nc(S(=O)(=O)Cc4cccc(C)c4)ncc3Cl)sc2c1	none (no result: CtBP-E1A inh, Six1-Eya2 blk)
Fc1ccc2c(c1)nnn2C1CCN(Cc2nnnn2CCc2ccccc2)CC1	BAZ2B inh inconclusive, G9a block 50.1µM
Cn1c(O)c(C2=NN(C(=O)CCl)C(c3ccccc3)C2)c(=O)n(C)c1=O (configuration not stated)	G9a block 31.6µM, JMJD2A Tudor inh 22.4µM (no result: CtBP-E1A inh)
O=c1ccc2cc(OC3O[C@H](CO)[C@@H](O)[C@H](O)[C@H]3O)c(O)cc2o1 (some centres not stated)	none
Cc1cccc(-n2c(O)c(/C=N/NC(=O)c3ccncc3)c(=O)[nH]c2=O)c1	Six1-Eya2 blk inconclusive, BAZ2B inh inconclusive, JMJD2A Tudor inh 79.4µM
Cc1ccc(-n2c(O)c(/C=N/NC(=O)c3ccncc3)c(=O)[nH]c2=O)cc1	Six1-Eya2 blk inconclusive, BAZ2B inh 50.1µM, G9a block inconclusive, JMJD2A Tudor inh inconclusive (no result: CtBP-E1A inh)
O=C(N/N=C/c1c(O)n(-c2ccccc2)c(=O)[nH]c1=O)c1ccncc1	Six1-Eya2 blk inconclusive, BAZ2B inh inconclusive, JMJD2A Tudor inh inconclusive
CC1C(=O)OC2C(O)C34C5OC(=O)[C@@]3(OC3OC(=O)[C@H](O)[C@]34C(C(C)(C)C)C5O)[C@]12O (some centres not stated)	none (no result: CtBP-E1A inh, Six1-Eya2 blk, BAZ2B inh, HP1b binding inh, JMJD2A Tudor inh)
Fc1ccccc1CNCCc1ccc2c(c1)OCO2	G9a block 39.8µM, JMJD2A Tudor inh 70.8µM (no result: CtBP-E1A inh)
COc1cc(CNCCc2ccc3c(c2)OCO3)ccc1O	none
O=c1cc(-c2ccc(O)c(O)c2)oc2c(C3O[C@H](CO)[C@@H](O)[C@H](O)[C@H]3O)c(O)cc(O)c12 (some centres not stated)	Six1-Eya2 blk inconclusive, BAZ2B inh inconclusive, G9a block 79.4µM, JMJD2A Tudor inh inconclusive (no result: CtBP-E1A inh)
Cc1nnc(N2CCN(C(=O)NCCC(C)C)CC2)c2nn(-c3ccc(Cl)cc3)c(C)c12	none (no result: CtBP-E1A inh, Six1-Eya2 blk)
Clc1cccc(CNCCc2ccc3c(c2)OCO3)c1	BAZ2B inh 79.4µM, HP1b binding inh inconclusive, G9a block 44.7µM, JMJD2A Tudor inh 28.2µM
CCc1cccc(NC(=O)Cn2c(=O)oc3cc(S(=O)(=O)N4CCOCC4)ccc32)c1	none
NC(Cc1ccc(Cl)cc1)c1csc(Nc2ccccn2)n1 (configuration not stated)	CtBP-E1A inh -68.2, Six1-Eya2 blk inconclusive (no result: BAZ2B inh, HP1b binding inh, G9a block, JMJD2A Tudor inh)
CC(=O)O[C@H]1C[C@@H](O[C@@H]2[C@H](C)O[C@H](O[C@@H]3[C@H](C)O[C@H](O[C@@H]4CC[C@@]5(C)[C@@H](CC[C@]6(C)[C@]5(C)C[C@H](O)[C@]5(C)[C@@H](C7=CC(=O)OC7)CC[C@@]56O)C4)C[C@@H]3O)C[C@@H]2O)O[C@@H](C)[C@H]1O[C@H]1O[C@@H](CO)[C@@H](O)[C@@H](O)[C@@H]1O	none (no result: CtBP-E1A inh, Six1-Eya2 blk, BAZ2B inh, HP1b binding inh, JMJD2A Tudor inh)
COc1cc(/C=C/c2nc3ccccc3c(=O)n2-c2ccc(O)cc2)ccc1O	BAZ2B inh inconclusive, JMJD2A Tudor inh inconclusive
CCN(CC)C(=O)N[C@H]1C[C@@H]2c3cccc4[nH]cc(c34)C[C@H]2N(C)C1	JMJD2A Tudor inh inconclusive
COc1cc([C@H]2c3cc4c(cc3[C@@H](O)[C@@H]3COC(=O)[C@H]23)OCO4)cc(OC)c1OC	none (no result: CtBP-E1A inh, Six1-Eya2 blk, BAZ2B inh, HP1b binding inh, JMJD2A Tudor inh)
Cc1ccccc1-n1c(/C=C/c2ccc(N(C)C)cc2)nc2ccccc2c1=O	BAZ2B inh 22.4µM, JMJD2A Tudor inh 22.4µM (no result: CtBP-E1A inh, Six1-Eya2 blk)
CCCCCCCCc1[se]c2ccccc2c1[Se]c1ccccc1	none (no result: CtBP-E1A inh, Six1-Eya2 blk, BAZ2B inh, HP1b binding inh, JMJD2A Tudor inh)
CC1(C)CC(CCNCc2ccc3c(c2)OCO3)(Cc2ccccc2)CCO1 (configuration not stated)	none
COC(=O)CCCc1[se]c2ccccc2c1I	none (no result: CtBP-E1A inh, Six1-Eya2 blk, BAZ2B inh, HP1b binding inh, JMJD2A Tudor inh)
O=c1c2ccccc2nc(-c2ccc([N+](=O)[O-])cc2)n1-c1ccccc1	none
Cc1nc2ccccc2n1C1CCN(Cc2nnnn2CCc2ccccc2)CC1	BAZ2B inh inconclusive, G9a block 50.1µM, JMJD2A Tudor inh inconclusive
CC[C@@H](CO)NC(=O)[C@@H]1C=C2c3cccc4c3c(cn4C)C[C@H]2N(C)C1	BAZ2B inh inconclusive, G9a block 6.31µM!
O=C(CCN1CCN(CCO)CC1)N1c2ccccc2Sc2ccc(C(F)(F)F)cc21	G9a block inconclusive, JMJD2A Tudor inh 56.2µM
c1cncc(CNCCc2ccc3c(c2)OCO3)c1	none (no result: CtBP-E1A inh, G9a block)
Clc1ccc(CNCCc2ccc3c(c2)OCO3)cc1	BAZ2B inh 44.7µM, G9a block 79.4µM, JMJD2A Tudor inh 25.1µM
